Source: PubChem BioAssay (Tox21)
“And” between values parts separate entries of the source, which are not always exact repeats. Equal entries are not always repeated. Records with an inconclusive call do not appear. The source made the active and inactive calls. Unless noted, calls come from the whole dose curve; as a rule, active = well fitted curve in the direction sought with a large enough effect in the repeat runs; inconclusive = weak or mixed curves; inactive = no such curve, though single readings can be large; an effect the other way counts as inactive or inconclusive.

Tests used:
[1] = qHTS assay to identify small molecule antagonists of the thyroid receptor (TR) signaling pathway (AID 743065); note: nearly all actives have a fitted effect of over 55% in size; note: potency is the fitted concentration of half-maximal effect
Outline: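 GH3.TRE-Luc rat pituitary cells carrying two TR response elements driving luciferase were plated for 4 h, given compound plus 1 nM T3 (final), and incubated 23.5 h at 37 C. ONE-Glo luminescence measured reporter inhibition; CellTiter-Fluor fluorescence tracked cytotoxicity.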

[2] = tested on: thyroid hormone receptor (rat, GH3 cells); experiment: qHTS assay to identify small molecule agonists of the thyroid receptor (TR) signaling pathway (AID 743066; calls by dose curve)
[3] = molecular target: Estrogen receptor (Homo sapiens) (UniProt P03372); experiment: qHTS assay to identify small molecule antagonists of the estrogen receptor alpha (ER-alpha) signaling pathway (AID 743069; active = well fitted curve in the direction sought with a large enough effect in the signal ratio in the repeat runs, not every such curve was filed as active; the % refers to the signal ratio)
Outline: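 Screening used a UAS-driven beta-lactamase reporter integrated into HEK293 cells expressing ER-alpha, stimulated with 17beta-estradiol alongside test compounds over 18 hr at 37C; signal came from LiveBLAzer B/G FRET fluorescence.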

[4] = qHTS assay to identify small molecule antagonists of the estrogen receptor alpha (ER-alpha) signaling pathway - cell viability counter screen (AID 743074; calls by dose curve; note: nearly all actives have a fitted effect of over 45% in size)
[5] = molecular target: Estrogen receptor (Homo sapiens) (UniProt P03372); experiment: qHTS assay to identify small molecule agonists of the estrogen receptor alpha (ER-alpha) signaling pathway (AID 743075; calls by dose curve)
[6] = molecular target: Estrogen receptor (Homo sapiens) (UniProt P03372); experiment: qHTS assay to identify small molecule agonists of the estrogen receptor alpha (ER-alpha) signaling pathway using the BG1 cell line (AID 743079); conditions: BG1Luc4E2 cells, ERE-luciferase agonist, 22 h; note: nearly all actives have a fitted effect of over 20% in size; note: potency is the fitted concentration of half-maximal effect
[7] = qHTS assay to identify small molecule antagonists of the estrogen receptor alpha (ER-alpha) signaling pathway using the BG1 cell line (AID 743080; calls by dose curve;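 note: BG1 cells stimulated with 17beta-estradiol alongside compound; nearly all actives have a fitted effect of over 25% in size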)
Outline: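 Endogenous full-length ER-alpha in BG1-Luc-4E2 cells drives a stably integrated 4×ERE luciferase gene; compounds were tested against 17beta-estradiol over 21.5 h, with luminescence and multiplexed viability fluorescence recorded.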

[8] = qHTS assay to identify small molecule antagonists of the estrogen receptor alpha (ER-alpha) signaling pathway using the BG1 cell line - cell viability counter screen (AID 743081);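 note: compound given together with 17beta-estradiol as the ER stimulus; nearly all actives have a fitted effect of over 45% in size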
[9] = molecular target: Aromatase (Homo sapiens) (UniProt P11511); experiment: qHTS assay to identify aromatase inhibitors (AID 743083); note: nearly all actives have a fitted effect of over 55% in size
[10] = qHTS assay to identify aromatase inhibitors - cell viability counter screen (AID 743084);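 note: cells stimulated with testosterone during compound exposure; nearly all actives have a fitted effect of over 55% in size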
% is set by controls: 0 for no effect and ±100 for the full control effect.

Chain of Aromatase (Homo sapiens) (P11511 whole entry, looked up): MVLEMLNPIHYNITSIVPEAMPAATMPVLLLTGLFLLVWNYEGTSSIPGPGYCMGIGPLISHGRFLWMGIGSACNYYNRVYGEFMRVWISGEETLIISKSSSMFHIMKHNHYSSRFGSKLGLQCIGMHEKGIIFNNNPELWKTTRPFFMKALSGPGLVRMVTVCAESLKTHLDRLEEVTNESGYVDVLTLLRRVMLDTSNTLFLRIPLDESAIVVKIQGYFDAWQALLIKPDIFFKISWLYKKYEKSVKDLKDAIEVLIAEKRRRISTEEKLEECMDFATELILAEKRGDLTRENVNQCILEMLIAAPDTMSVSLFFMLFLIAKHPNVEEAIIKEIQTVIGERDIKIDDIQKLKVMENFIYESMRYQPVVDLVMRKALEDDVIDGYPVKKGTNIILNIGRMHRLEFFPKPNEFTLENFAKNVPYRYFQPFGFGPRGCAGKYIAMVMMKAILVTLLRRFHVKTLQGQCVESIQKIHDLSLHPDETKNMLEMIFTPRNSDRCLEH
Chain of Estrogen receptor (Homo sapiens) (P03372 whole entry, looked up): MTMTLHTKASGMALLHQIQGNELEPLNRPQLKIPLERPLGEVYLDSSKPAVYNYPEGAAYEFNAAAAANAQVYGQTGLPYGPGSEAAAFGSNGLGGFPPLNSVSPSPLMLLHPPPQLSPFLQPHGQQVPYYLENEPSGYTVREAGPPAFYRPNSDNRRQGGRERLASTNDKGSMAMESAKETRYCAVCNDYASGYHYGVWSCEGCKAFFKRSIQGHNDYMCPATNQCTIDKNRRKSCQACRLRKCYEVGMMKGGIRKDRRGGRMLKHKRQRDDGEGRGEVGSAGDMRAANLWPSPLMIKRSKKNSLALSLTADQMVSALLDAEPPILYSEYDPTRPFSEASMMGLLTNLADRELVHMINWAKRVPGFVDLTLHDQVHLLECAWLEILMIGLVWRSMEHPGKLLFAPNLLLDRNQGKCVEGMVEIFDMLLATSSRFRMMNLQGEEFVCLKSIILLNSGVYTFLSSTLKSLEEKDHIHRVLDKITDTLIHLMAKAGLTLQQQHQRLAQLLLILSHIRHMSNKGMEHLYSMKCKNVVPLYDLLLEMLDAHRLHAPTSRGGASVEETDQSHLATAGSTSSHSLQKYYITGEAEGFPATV

O=c1[nH]oc2c1CCNC2
inactive: Potency [1] | Potency [2] | Potency [3] | Potency [4] | Potency [5] | activation ([6]; at 70.3 µM (top of the series)) -5.36% | Potency [7] | Potency [8] | Potency [9] | Potency [10]

CNC(=O)NC(O)C(Cl)(Cl)Cl (stereo not drawn)
inactive: Potency [1] | Potency [2] | Potency [3] | Potency [4] | Potency [5] | activation ([6]; at 70.3 µM (top of the series)) 2.72% | Potency [7] | Potency [8] | Potency [9] | Potency [10]

Brc1c(Br)c(Br)c(Br)c(Br)c1Br
inactive: activity, negative = inhibition [1] 36% [at 8.44 µM] | activation [2] -0.0085% [at 8.08 µM] | activity, negative = inhibition [3] -6.9% [at 6.71 µM] | activity, negative = cytotoxicity [4] -1.91% [at 6.72 µM] | activation [5] 2.61% [at 6.71 µM] | activation ([6]; at 8.47 µM (top of the series)) 1.05% | activity change, negative = inhibition [7] 17.5% [at 8.47 µM] | activity change, negative = cytotoxicity [8] 9.59% [at 8.47 µM] | activity, negative = inhibition [9] 14.6% [at 8.47 µM] | activity change, negative = cytotoxicity [10] -1.05% [at 8.47 µM]

CCOC(=O)Nc1cccc(OC(=O)Nc2ccccc2)c1
active: Potency [6] 27.3 µM
inactive: Potency [1] | Potency [2] | Potency [3] | Potency [4] | Potency [5] | Potency [8] | Potency [9] | Potency [10]

CN(C)CCc1c[nH]c2cccc(OP(=O)(O)O)c12
inactive: Potency [1] | Potency [2] | Potency [3] | Potency [5] | activation ([6]; at 70.3 µM (top of the series)) -12.3% | Potency [7] | Potency [8] | Potency [9] | Potency [10]

ClC1=C(Cl)C2(Cl)C(CBr)CC1(Cl)C2(Cl)Cl (stereo not drawn)
active: Potency [1] 26.6 µM and 43.3 µM
inactive: Potency [2] | Potency [3] | Potency [4] | Potency [5] | activation ([6]; at 70.3 µM (top of the series)) -8.81% and -11.5% | Potency [7] | Potency [8] | Potency [9] | Potency [10]

O=C(NC(O)C(Cl)(Cl)Cl)NC(O)C(Cl)(Cl)Cl (stereo not drawn)
inactive: Potency [1] | Potency [2] | Potency [3] | Potency [4] | Potency [5] | activation ([6]; at 70.3 µM (top of the series)) 4.91% | Potency [7] | Potency [8] | Potency [9] | Potency [10]

CN(C)C(=O)Oc1cc(OC(=O)N(C)C)cc(C(O)CNC(C)(C)C)c1 (stereo not drawn)
inactive: Potency [1] | Potency [2] | Potency [3] | Potency [4] | Potency [5] | activation ([6]; at 32.5 µM (top of the series)) -8.21% | Potency [7] | Potency [8] | Potency [9] | Potency [10]

O=P(O)(O)CN(CP(=O)(O)O)CP(=O)(O)O
inactive: Potency [1] | Potency [2] | Potency [3] | Potency [4] | Potency [5] | activation ([6]; at 32.5 µM (top of the series)) 11.2% | Potency [7] | Potency [8] | Potency [9] | Potency [10]

S=C=S
inactive: Potency [1] | Potency [2] | Potency [3] | Potency [4] | Potency [5] | activation ([6]; at 70.3 µM (top of the series)) -5.81% and -2.85% | Potency [7] | Potency [8] | Potency [9] | Potency [10]

CC1NCCOC1c1ccccc1 (stereo not drawn)
inactive: Potency [1] | Potency [2] | Potency [4] | Potency [5] | activation ([6]; at 70.3 µM (top of the series)) 12.2% | Potency [7] | Potency [8] | Potency [9] | Potency [10]

C(COCC1CO1)OCC1CO1 (stereo not drawn)
active: Potency [1] 43.3 µM
inactive: Potency [2] | Potency [4] | Potency [5] | activation ([6]; at 70.3 µM (top of the series)) 0.393% | Potency [7] | Potency [8] | Potency [9] | Potency [10]

CNC(=O)Oc1ccccc1C(C)C
inactive: Potency [1] | Potency [2] | Potency [4] | Potency [5] | activation ([6]; at 70.3 µM (top of the series)) -4.06% | Potency [7] | Potency [8] | Potency [9] | Potency [10]

CS(=O)(=O)Cl
inactive: Potency [1] | Potency [2] | Potency [4] | Potency [5] | activation ([6]; at 95 µM (top of the series)) 7.45% | Potency [7] | Potency [8] | Potency [9] | Potency [10]

CCN(CCO)CCn1c(Cc2ccccc2)nc2c1c(=O)n(C)c(=O)n2C
inactive: Potency [1] | Potency [2] | Potency [4] | Potency [5] | activation ([6]; at 70.3 µM (top of the series)) 6.52% | Potency [7] | Potency [9] | Potency [10]

CCOC(=O)COc1ccc(Cl)cc1Cl
inactive: Potency [1] | Potency [2] | Potency [4] | Potency [8]

[O-][Br+2]([O-])O
inactive: Potency [1] | Potency [2] | Potency [4] | Potency [5] | activation ([6]; at 70.3 µM (top of the series)) 1.35% | Potency [7] | Potency [8] | Potency [9] | Potency [10]

O=[N+]([O-])c1cccc(CCl)c1
inactive: Potency [1] | Potency [2] | Potency [4] | Potency [8]

COc1cc(CCN)cc(OC)c1OC
inactive: Potency [1] | Potency [2] | Potency [4] | Potency [5] | activation ([6]; at 95 µM (top of the series)) -6.66% | Potency [7] | Potency [8] | Potency [10]

CCOP(=S)(OCC)Oc1ccc(Cl)cc1Cl
inactive: Potency [1] | Potency [2] | Potency [4] | Potency [5] | Potency [7] | Potency [8] | Potency [9] | Potency [10]

CC(C)[N+](C)(CCC(C(N)=O)(c1ccccc1)c1ccccc1)C(C)C
inactive: Potency [1] | Potency [2] | Potency [4] | Potency [5] | activation ([6]; at 32.5 µM (top of the series)) 1.94% | Potency [7] | Potency [8] | Potency [9] | Potency [10]

COc1cccc(C=O)c1
inactive: Potency [1] | Potency [2] | Potency [4] | Potency [5] | activation ([6]; at 70.3 µM (top of the series)) -1.53% | Potency [7] | Potency [8] | Potency [9] | Potency [10]

COC(=O)c1ccc(CBr)cc1
inactive: Potency [1] | Potency [2] | Potency [3] | Potency [5] | Potency [8] | Potency [9] | Potency [10]
active: Potency [6] 6.94 µM

ClCOCCl
inactive: Potency [1] | Potency [2] | Potency [4] | Potency [5] | Potency [7] | Potency [8] | Potency [9] | Potency [10]
active: Potency [6] 61.4 µM

CC[C@@H](CO)NC(=O)[C@@H]1C=C2c3cccc4[nH]cc(c34)C[C@H]2N(C)C1
inactive: Potency [1] | Potency [2] | Potency [4] | Potency [5] | activation ([6]; at 70.3 µM (top of the series)) 2.56% | Potency [7] | Potency [8] | Potency [9] | Potency [10]

Cc1ccc(-c2nc3ccc(C)cn3c2CC(=O)N(C)C)cc1
inactive: Potency [1] | Potency [2] | Potency [4] | Potency [5] | activation ([6]; at 70.3 µM (top of the series)) 15.6% | Potency [7] | Potency [8] | Potency [9] | Potency [10]
